Measurements from PubChem BioAssay (NCI).
About 83,000 compounds went through this panel and 20% of them were active in at least one assay; those are over-represented in the sample as a whole.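 Step 1: grow cells in 96-well plates. Step 2: add test compound at a single concentration. Step 3: incubate 48 h. Step 4: record percent growth.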 Calls of active or inactive are those of the source. How the source made its calls: active means growth percent below 10; inactive means the rest.

What was measured:
Experiment in all cases: NCI-60 one-dose screen, 48 h (100 = growth as untreated, 0 = no growth, -100 = all killed)
Details in all cases: 10 µM
[1] = system: K-562 leukemia
[2] = system: MALME-3M melanoma
[3] = system: MDA-MB-231 breast
[4] = system: RXF 393 renal
[5] = system: SF-268 CNS
[6] = system: SF-295 CNS
[7] = system: SF-539 CNS
[8] = system: UACC-257 melanoma
[9] = system: M14 melanoma
[10] = system: HCT-15 colon

Measured: growth

CCOC(=O)CCC(NC(=O)c1ccc(N)cc1)C(=O)OCC (stereo not given)
inactive: [1] 112% | [2] 88.2% | [3] 126% | [4] 129% | [5] 99.7% | [6] 136% | [7] 97.6% | [8] 101% | [9] 91.3% | [10] 98.7%

ClCC#CCSc1ncnc2c1ncn2CC#CCCl
inactive: [1] 17.5% | [3] 20.2% | [7] 26% | [8] 55% | [10] 30.1%
active: [2] -46.3% | [4] -65.9% | [5] -22.4% | [6] 8.11% | [9] 2.78%

COc1ccc(/C=C2/CN(C(=O)c3ccc(C)cc3)C/C(=C\c3ccc(OC)cc3)C2=O)cc1
inactive: [1] 23.7% | [2] 91.4% | [3] 87.1% | [4] 92.3% | [5] 87.4% | [6] 85.2% | [7] 102% | [8] 98.1% | [9] 69.4% | [10] 91.3%

C#Cc1ccc(-n2c(/C=C/c3ccc4ccccc4n3)nc3ncccc3c2=O)cc1
active: [1] 3.17% | [2] -62.9% | [3] -41.2% | [4] -82.5% | [5] -49.5% | [6] -58.3% | [7] -17.6% | [8] -72.9% | [9] -19% | [10] -18.8%

C[C@]12CC[C@@H]3c4ccc(O)cc4C[C@@H](O)[C@H]3[C@@H]1CC[C@@H]2O
inactive: [1] 105% | [2] 102% | [3] 107% | [4] 110% | [5] 109% | [6] 112% | [7] 96.5% | [8] 88.6% | [9] 105% | [10] 102%

Cc1cccc2c(NCCN(C)C)c3cccc(C(=O)NCCN(C)C)c3nc12
active: [1] -24.5% | [2] 7.06% | [3] 5.41% | [4] 8.33% | [6] 7.5% | [8] -20.6% | [10] -46.5%
inactive: [5] 11.3% | [7] 11.6% | [9] 11.7%

COc1cc(-c2cc(/C=C3\C(=O)Nc4cc(Cl)ccc43)[nH]n2)cc(OC)c1OC
inactive: [1] 23.4% | [3] 34.2% | [4] 75.3% | [5] 56.7% | [6] 32.6% | [7] 48.9% | [8] 78% | [9] 19.6% | [10] 13.6%
active: [2] -22.9%

COc1ccc(Nc2nc3ccc(NC(=O)NC4CCCCC4)cc3[nH]c2=O)cc1
inactive: [1] 77.1% | [2] 102% | [3] 70.8% | [4] 48.1% | [5] 91.4% | [6] 82.6% | [7] 68.8% | [8] 90.4% | [9] 103% | [10] 83.2%

Nc1ncn(C2OC(CO)C(O)C2O)c(=O)n1 (stereo not given)
inactive: [2] 15.1% | [4] 10.6% | [5] 23.9% | [6] 15.4% | [8] 14.8%
active: [1] -24% | [3] 0.46% | [7] -24.4% | [9] 1.16% | [10] -15.3%

Cc1cccc(C)c1NC(=O)c1sc2nc3c(cc2c1N)C(=O)CCC3
inactive: [1] 64% | [2] 74.7% | [3] 79% | [4] 94.4% | [5] 103% | [6] 49.9% | [7] 101% | [8] 73.7% | [9] 87.3% | [10] 60.3%

COc1ccc(-c2cc(/C=C3\C(=O)Nc4ccc(Cl)cc43)[nH]n2)cc1OC
inactive: [1] 100% | [2] 87.3% | [3] 79.6% | [4] 88.5% | [5] 85.8% | [6] 99.6% | [7] 82.2% | [8] 132% | [9] 101% | [10] 77.5%

CC(=O)CSC(C)=O
inactive: [1] 106% | [2] 89.6% | [3] 99.7% | [4] 109% | [5] 105% | [6] 91.8% | [7] 95.2% | [8] 100% | [9] 103% | [10] 103%

CCCC(F)C(=O)O (stereo not given)
inactive: [1] 97.6% | [2] 103% | [3] 111% | [4] 117% | [5] 107% | [6] 83.5% | [7] 102% | [8] 92.2% | [9] 97.5% | [10] 100%
